# Test results reported in the supplement of paper PMC7366291.
# Where a name gives a salt, the structure may show the parent alone. ± gives the standard deviation of the averaged measurements.
# System: Danio rerio Tg(wt1b:EGFP) embryo, pronephros
# Experiment: glomerular width (mean of left and right), fold change vs DMSO control; higher = wider glomerulus
# Conditions: 25 µM; exposure: 24-48 hpf
# Method in brief: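 Dechorionated Tg(wt1b:EGFP) zebrafish embryos were incubated at 28.5°C from 24 to 48 hpf with 25 μM compound in HEPES-buffered E3 containing 0.5% DMSO and 0.003% PTU. Distances and angles between 16 manually set points on maximum projections of dorsal pronephros images were measured in Fiji, with values over 2 SD from the feature mean excluded. Each feature is a fold change relative to the mean of same-day DMSO-treated embryos.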
row,Structure (SMILES),glomerular width
1,O=C(CCNNC(=O)c1ccncc1)NCc1ccccc1 [Nialamide],0.97 ± 0.056
2,O=C(O)CNC(=O)C(CS)Cc1ccccc1 (configuration not stated) [Thiorphan],1.04 ± 0.036
3,COc1cc([C@@H]2c3cc4c(cc3[C@@H](O[C@@H]3O[C@@H]5CO[C@@H](C)O[C@H]5[C@H](O)[C@H]3O)[C@H]3COC(=O)[C@H]23)OCO4)cc(OC)c1O [Etoposide],1.052 ± 0.0085
4,CCCN(CCC)CCc1cccc2c1CC(=O)N2 [Ropinirole hydrochloride],0.908 ± 0.044
5,CCn1cc(C(=O)O)c(=O)c2cc(F)c(N3CCNC(C)C3)c(F)c21 (configuration not stated) [Lomefloxacin hydrochloride],0.974 ± 0.12
6,N[C@H]1CONC1=O [(S)-(-)-Cycloserine],0.892 ± 0.011
7,CCN1CCN(C(=O)N[C@@H](C(=O)N[C@@H]2C(=O)N3[C@@H]2SC(C)(C)[C@@H]3C(=O)O)c2ccccc2)C(=O)C1=O [Piperacillin sodium salt],0.991 ± 0.063
8,CNCCCC12CCC(c3ccccc31)c1ccccc12 [Maprotiline hydrochloride],0.992 ± 0.049
9,NC[C@H]1O[C@H](O[C@H]2[C@H](O)[C@@H](O[C@H]3O[C@H](CO)[C@@H](O)[C@H](N)[C@H]3O)[C@H](N)C[C@@H]2N)[C@H](N)C[C@@H]1O [Tobramycin],0.94 ± 0.056
10,Nc1nc2c(ncn2COC(CO)CO)c(=O)[nH]1 [Ganciclovir],1.009 ± 0.0021
11,CS(=O)(=O)c1ccc([C@@H](O)[C@@H](CO)NC(=O)C(Cl)Cl)cc1 [Thiamphenicol],1.03 ± 0.024
12,CN[C@@H]1[C@H](O[C@H]2[C@H](O[C@H]3[C@H](O)[C@@H](O)[C@H](N=C(N)N)[C@@H](O)[C@@H]3N=C(N)N)O[C@@H](C)[C@]2(O)C=O)O[C@@H](CO)[C@H](O)[C@H]1O [Streptomycin sulfate],1.08 ± 0.098
13,CC(=O)NS(=O)(=O)c1ccc(N)cc1 [Sulfacetamide sodic hydrate],1.05 ± 0.057
14,CCN(CC)CCOC(=O)C1(C2CCCCC2)CCCCC1 [Dicyclomine hydrochloride],1.12 ± 0.03
15,Clc1ccc(C(c2ccccc2Cl)C(Cl)Cl)cc1 (configuration not stated) [Mitotane],0.969 ± 0.038
16,CN(Cc1cnc2nc(N)nc(N)c2n1)c1ccc(C(=O)N[C@@H](CCC(=O)O)C(=O)O)cc1 [Methotrexate],1.0099 ± 0.0002
17,C=CCN1CCCC1CNC(=O)c1cc2nn[nH]c2cc1OC (configuration not stated) [Alizapride hydrochloride],0.924 ± 0.018
